High-throughput results (PubChem)
Most compounds without a hit are left out; they make up all but 0.9% or so of the library.
Resorufin autofl: resorufin region autofluorescence. Compound fluorescence, resorufin region 547/598 nm, buffer; stronger effect = higher value. max dye-equivalent concentration, M. actives 0.04% (n = 59,000). AID 588
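Intrinsic fluorescence profiled in the resorufin window (ex 547 nm, em 598 nm) after 15 min at room temperature in pH 8.0 Tris buffer (100 mM); responses normalized against a six-point resorufin standard series as dye-equivalent concentration.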
A488 fluor: compound fluoresces in the A488 spectral region; compound autofluorescence, A488 spectral region, dye equivalency; Compound Type: qHTS ECL - MLSMR; max dye equivalency, M; actives 0.1% (n = 59,000)
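Intrinsic compound fluorescence is measured in 100 mM Tris buffer at pH 8.0 following 15 min incubation at room temperature. Intensities at 480 nm excitation/540 nm emission are calibrated to an on-plate A488 concentration series, giving dye-equivalent concentrations.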
TexasRed autofl: compounds fluorescent in Texas Red spectral region; actives 0.06% (n = 59,000); Compound fluorescence, Texas Red channel, 547/618 nm; stronger effect = higher value; AID 587; max dye-equivalent concentration, M; in the data active = max dye-equivalent concentration above about 10 nM; inconclusive = between about 1.1 nM and that limit
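Pin-transferred compounds and Texas Red standards go into 100 mM Tris buffer, pH 8.0. After 15 min at room temperature, plates are imaged with 547/618 nm filters. Each value is a dye-equivalent concentration derived from the per-plate dye curve.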
Fluorescein fluor: fluorescein region autofluorescence; Compound autofluorescence, 480/540 nm, fluorescein-equivalent; stronger effect = higher value; max fluorescein-equivalent concentration, M; actives 0.91% (n = 59,000); AID 593; in the data active = max fluorescein-equivalent concentration above about 10 nM; inconclusive = between about 1.1 nM and that limit
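Autofluorescence profiling; 100 mM Tris, pH 8.0; incubation 15 min at RT; ex/em 480/540 nm; result as fluorescein-equivalent concentration.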
Rhodamine fluor: compound autofluorescence in rhodamine spectral region; Rhodamine-region fluorescence, 547/598 nm, Tris buffer; stronger effect = higher value; max dye-equivalent concentration, M; actives 0.05% (n = 59,000); AID 594; in the data active = max dye-equivalent concentration above about 11 nM; inconclusive = between about 1.1 nM and that limit
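qHTS spectral profiling of compounds without any target or enzyme present, in pH 8.0 Tris buffer; plates were read after a 15-minute room-temperature incubation using the rhodamine-region filter set.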
A number is an active result. Unless noted, the rule behind the calls is not given here.

Results for Cn1c(=O)c2[nH]c(CS(=O)(=O)Cc3nc4c([nH]3)c(=O)n(C)c(=O)n4C)nc2n(C)c1=O ?
Resorufin autofl: inactive; A488 fluor: inconclusive; TexasRed autofl: inconclusive; Fluorescein fluor: 1.22e-07M; Rhodamine fluor: inactive

Results for N=c1c(C(=O)NCc2ccco2)cc2c(=O)n3ccccc3nc2n1Cc1ccc(Cl)cc1 ?
Resorufin autofl: inactive; A488 fluor: inactive; TexasRed autofl: inconclusive; Fluorescein fluor: inconclusive; Rhodamine fluor: inactive

What do the screens show for `COc1ccc(S(=O)(=O)C(C#N)c2nc3ccccc3nc2N2CCCCC2)cc1` (stereo not given)?
Resorufin autofl: inactive; A488 fluor: inactive; TexasRed autofl: inactive; Fluorescein fluor: inconclusive; Rhodamine fluor: inactive

Results for Cc1ccc(S(=O)(=O)c2cc3c(=O)n4ccccc4nc3n(Cc3ccco3)c2=N)cc1 ?
Resorufin autofl: inactive; A488 fluor: inactive; TexasRed autofl: inconclusive; Fluorescein fluor: 1.46e-08M; Rhodamine fluor: inactive

What do the screens show for `COCCNC(=O)c1cc2c(=O)n3cccc(C)c3nc2n(Cc2ccncc2)c1=N`?
Resorufin autofl: inactive; A488 fluor: inactive; TexasRed autofl: inactive; Fluorescein fluor: inactive; Rhodamine fluor: inactive

What do the screens show for `COc1cc(/C=C/C2=NC(=O)C(C)(C)O2)ccc1O`?
Resorufin autofl: inactive; A488 fluor: inactive; TexasRed autofl: inactive; Fluorescein fluor: 2.98e-08M; Rhodamine fluor: inactive

Results for O=C1c2ccccc2-c2n[nH]c3cccc1c23 ?
Resorufin autofl: inactive; A488 fluor: inconclusive; TexasRed autofl: inactive; Fluorescein fluor: 4.73e-08M; Rhodamine fluor: inactive

What do the screens show for `OC[C@@H]1O[C@@H](n2cnc3c(NCCc4ccccc4)ncnc32)[C@@H](O)[C@H]1O`?
Resorufin autofl: inactive; A488 fluor: inactive; TexasRed autofl: inactive; Fluorescein fluor: inactive; Rhodamine fluor: inactive

What do the screens show for `Nc1ncnc2c1nc(Br)n2[C@@H]1O[C@H]2COP(=O)(O)O[C@@H]2[C@H]1O`?
Resorufin autofl: inactive; A488 fluor: inactive; TexasRed autofl: inactive; Fluorescein fluor: inactive; Rhodamine fluor: inactive

What do the screens show for `O=C1[C@@H]2C=CC=CC2=NC(=S)N1CCN1CCC(=C(c2ccc(F)cc2)c2ccc(F)cc2)CC1`?
Resorufin autofl: inactive; A488 fluor: inactive; TexasRed autofl: inactive; Fluorescein fluor: inconclusive; Rhodamine fluor: inactive

What do the screens show for `O=c1ccn([C@H]2O[C@H](CO)[C@@H](O)[C@@H]2O)c(=O)[nH]1`?
Resorufin autofl: inactive; A488 fluor: inactive; TexasRed autofl: inactive; Fluorescein fluor: inactive; Rhodamine fluor: inactive

How did N#CCCn1c(=O)c(-c2cccs2)nc2cnc(Nc3ccccc3)nc21 do in these assays?
Resorufin autofl: inactive; A488 fluor: inactive; TexasRed autofl: inactive; Fluorescein fluor: inconclusive; Rhodamine fluor: inactive

Results for O=C(CCc1ccc(O)cc1)c1c(O)cc(O)cc1O[C@@H]1O[C@@H](CO)[C@@H](O)[C@@H](O)[C@H]1O ?
Resorufin autofl: inactive; A488 fluor: inactive; TexasRed autofl: inactive; Fluorescein fluor: inactive; Rhodamine fluor: inactive

How did Cc1cc2nc([C@H](C)C(=O)c3ccc(Cl)cc3)c(=O)[nH]c2cc1C do in these assays?
Resorufin autofl: inactive; A488 fluor: inactive; TexasRed autofl: inactive; Fluorescein fluor: inconclusive; Rhodamine fluor: inactive

How did O=C(c1cnn2c(C(F)(F)F)cc(-c3ccc4c(c3)OCO4)nc12)N1CCCCC1 do in these assays?
Resorufin autofl: inactive; A488 fluor: inactive; TexasRed autofl: inactive; Fluorescein fluor: inactive; Rhodamine fluor: inactive

What do the screens show for `Nc1ncnc2nc[nH]c12.Nc1ncnc2nc[nH]c12.[Cl][Pt]([Cl])([Cl])[Cl]`?
Resorufin autofl: inactive; A488 fluor: inactive; TexasRed autofl: inactive; Fluorescein fluor: inactive; Rhodamine fluor: inactive

Results for O=c1c(-c2ccccc2)n[nH]c2ccccc12 ?
Resorufin autofl: inactive; A488 fluor: inactive; TexasRed autofl: inactive; Fluorescein fluor: inactive; Rhodamine fluor: inactive

What do the screens show for `O=C(NC1CCCC1)c1cnn2c(C(F)(F)F)cc(-c3ccc4c(c3)OCO4)nc12`?
Resorufin autofl: inactive; A488 fluor: inconclusive; TexasRed autofl: inactive; Fluorescein fluor: 4.57e-08M; Rhodamine fluor: inactive

Results for CC(=O)c1c(C)[nH]c(C(=O)CSc2nc3ccccc3c(=O)n2CCCN2CCOCC2)c1C ?
Resorufin autofl: inactive; A488 fluor: inactive; TexasRed autofl: inconclusive; Fluorescein fluor: inconclusive; Rhodamine fluor: inactive

How did Cc1sc2nc(CSc3nc4ccccc4c(=O)n3CCCN3CCOCC3)[nH]c(=O)c2c1C do in these assays?
Resorufin autofl: inactive; A488 fluor: inconclusive; TexasRed autofl: inactive; Fluorescein fluor: 3.41e-08M; Rhodamine fluor: inactive

How did N=c1c(C(=O)NCc2ccc3c(c2)OCO3)cc2c(=O)n3ccccc3nc2n1Cc1cccnc1 do in these assays?
Resorufin autofl: inactive; A488 fluor: inactive; TexasRed autofl: inactive; Fluorescein fluor: inconclusive; Rhodamine fluor: inactive

How did CN(C)CCCOc1nn(Cc2ccccc2)c2ccccc12 do in these assays?
Resorufin autofl: inactive; A488 fluor: inactive; TexasRed autofl: inactive; Fluorescein fluor: 1.94e-08M; Rhodamine fluor: inactive

What do the screens show for `CN1C=CC2=C(C#N)C(N)C(C#N)(C#N)C(c3ccccc3)C2C1` (stereo not given)?
Resorufin autofl: inactive; A488 fluor: inconclusive; TexasRed autofl: inactive; Fluorescein fluor: 3.34e-08M; Rhodamine fluor: inactive

How did N=c1c(C(=O)NCc2ccco2)cc2c(=O)n3ccccc3nc2n1Cc1ccccc1 do in these assays?
Resorufin autofl: inactive; A488 fluor: inactive; TexasRed autofl: inactive; Fluorescein fluor: 1.86e-08M; Rhodamine fluor: inactive

Results for COc1cc(/C=C/C(=O)CC(=O)/C=C/c2ccc(O)c(OC)c2)ccc1O ?
Resorufin autofl: inactive; A488 fluor: inactive; TexasRed autofl: inactive; Fluorescein fluor: inconclusive; Rhodamine fluor: inactive

How did CC[C@@H]1CN2CCc3cc(OC)c(OC)cc3[C@H]2C[C@@H]1C[C@@H]1NCCc2cc(OC)c(OC)cc21 do in these assays?
Resorufin autofl: inactive; A488 fluor: inactive; TexasRed autofl: inactive; Fluorescein fluor: inconclusive; Rhodamine fluor: inactive

Results for CCCCNC(=O)c1cc2c(=O)n3cccc(C)c3nc2n(Cc2ccncc2)c1=N ?
Resorufin autofl: inactive; A488 fluor: inactive; TexasRed autofl: inconclusive; Fluorescein fluor: 1.6e-08M; Rhodamine fluor: inactive

How did CCNc1ncc2nc(-c3cccs3)c(=O)n(CCC#N)c2n1 do in these assays?
Resorufin autofl: inactive; A488 fluor: inactive; TexasRed autofl: inactive; Fluorescein fluor: 1.43e-08M; Rhodamine fluor: inactive

Results for Cc1ccc(C)c(S(=O)(=O)C(C#N)c2nc3ccccc3nc2N2CCCC2)c1 (stereo not given) ?
Resorufin autofl: inactive; A488 fluor: inactive; TexasRed autofl: inactive; Fluorescein fluor: 1.07e-08M; Rhodamine fluor: inactive

What do the screens show for `N#CC(c1nc2ccccc2nc1N1CCCC1)S(=O)(=O)c1cccs1` (stereo not given)?
Resorufin autofl: inactive; A488 fluor: inactive; TexasRed autofl: inactive; Fluorescein fluor: 1.69e-08M; Rhodamine fluor: inactive

What do the screens show for `CCOC(=O)c1cc2c(=O)n3ccccc3nc2n(Cc2ccc(Cl)cc2)c1=N`?
Resorufin autofl: inactive; A488 fluor: 2.56e-08M; TexasRed autofl: inactive; Fluorescein fluor: 3.41e-07M; Rhodamine fluor: inactive
